Sequences and labels used below:
T1: RBFOX1 RRM RbFoxmut (Fox-RRM*) (Homo sapiens, UniProt Q9NWB1 109-208, R118D;E147R;N151S;E152T)
T1 sequence: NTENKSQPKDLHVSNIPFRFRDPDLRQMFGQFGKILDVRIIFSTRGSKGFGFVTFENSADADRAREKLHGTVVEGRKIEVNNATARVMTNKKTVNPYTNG

B1: AGAGUGG (DNA:RNA)
RNA: GGGAGACCGGAAUUCAGAUUGUCCAGAGUGGUUAAAUCCCGUCGUAGCCACCA
DNA 1: CAATCTGAATTCCGGTCTCCC
DNA 2: TGGTGGCTACGACGGGATT
B2: UCUGGAG (DNA:RNA)
RNA: B1 RNA with A25U, G26C, A27U, U29G, G30A
DNA 1: CAATCTGAATTCCGGTCTCCC
DNA 2: TGGTGGCTACGACGGGATT
B3: AUGUAGG (DNA:RNA)
RNA: B1 RNA with G26U, A27G, G28U, U29A
DNA 1: CAATCTGAATTCCGGTCTCCC
DNA 2: TGGTGGCTACGACGGGATT
B4: AUCUCCA (DNA:RNA)
RNA: B1 RNA with G26U, A27C, G28U, U29C, G30C, G31A
DNA 1: CAATCTGAATTCCGGTCTCCC
DNA 2: TGGTGGCTACGACGGGATT
B5: GAUAAGU (DNA:RNA)
RNA: B1 RNA with A25G, G26A, A27U, G28A, U29A, G31U
DNA 1: CAATCTGAATTCCGGTCTCCC
DNA 2: TGGTGGCTACGACGGGATT
B6: GAAUACU (DNA:RNA)
RNA: B1 RNA with A25G, G26A, G28U, U29A, G30C, G31U
DNA 1: CAATCTGAATTCCGGTCTCCC
DNA 2: TGGTGGCTACGACGGGATT
B7: CCUCACA (DNA:RNA)
RNA: GGGAGACCGGAAUUCAGAUUGUCCCCUCACAUUAAAUCCCGUCGUAGCCACCA
DNA 1: CAATCTGAATTCCGGTCTCCC
DNA 2: TGGTGGCTACGACGGGATT
B8: GUCUUAA (DNA:RNA)
RNA: B1 RNA with A25G, G26U, A27C, G28U, G30A, G31A
DNA 1: CAATCTGAATTCCGGTCTCCC
DNA 2: TGGTGGCTACGACGGGATT
B9: GGCUUGC (DNA:RNA)
RNA: B1 RNA with A25G, A27C, G28U, G31C
DNA 1: CAATCTGAATTCCGGTCTCCC
DNA 2: TGGTGGCTACGACGGGATT
B10: GUUUGUC (DNA:RNA)
RNA: B7 RNA with C25G, C26U, C28U, A29G, C30U, A31C
DNA 1: CAATCTGAATTCCGGTCTCCC
DNA 2: TGGTGGCTACGACGGGATT
B11: GGAUUGA (DNA:RNA)
RNA: B1 RNA with A25G, G28U, G31A
DNA 1: CAATCTGAATTCCGGTCTCCC
DNA 2: TGGTGGCTACGACGGGATT
B12: GUCUUGU (DNA:RNA)
RNA: B1 RNA with A25G, G26U, A27C, G28U, G31U
DNA 1: CAATCTGAATTCCGGTCTCCC
DNA 2: TGGTGGCTACGACGGGATT
B13: GUCUUGC (DNA:RNA)
RNA: B1 RNA with A25G, G26U, A27C, G28U, G31C
DNA 1: CAATCTGAATTCCGGTCTCCC
DNA 2: TGGTGGCTACGACGGGATT
B14: GCUUGUC (DNA:RNA)
RNA: B7 RNA with C25G, C28U, A29G, C30U, A31C
DNA 1: CAATCTGAATTCCGGTCTCCC
DNA 2: TGGTGGCTACGACGGGATT
B15: GUCUUGA (DNA:RNA)
RNA: B1 RNA with A25G, G26U, A27C, G28U, G31A
DNA 1: CAATCTGAATTCCGGTCTCCC
DNA 2: TGGTGGCTACGACGGGATT
B16: GUCGUCU (DNA:RNA)
RNA: B1 RNA with A25G, G26U, A27C, G30C, G31U
DNA 1: CAATCTGAATTCCGGTCTCCC
DNA 2: TGGTGGCTACGACGGGATT
B17: UCGUGCG (DNA:RNA)
RNA: B7 RNA with C25U, U27G, C28U, A29G, A31G
DNA 1: CAATCTGAATTCCGGTCTCCC
DNA 2: TGGTGGCTACGACGGGATT
B18: UCGCCAG (DNA:RNA)
RNA: B7 RNA with C25U, U27G, A29C, C30A, A31G
DNA 1: CAATCTGAATTCCGGTCTCCC
DNA 2: TGGTGGCTACGACGGGATT
B19: ACGUCCU (DNA:RNA)
RNA: B7 RNA with C25A, U27G, C28U, A29C, A31U
DNA 1: CAATCTGAATTCCGGTCTCCC
DNA 2: TGGTGGCTACGACGGGATT
B20: AACCAGA (DNA:RNA)
RNA: B7 RNA with C25A, C26A, U27C, C30G
DNA 1: CAATCTGAATTCCGGTCTCCC
DNA 2: TGGTGGCTACGACGGGATT

Residue numbers refer to the chain shown, from its start. The full ranking holds about 16,000 sequences; the median of “ka relative to ugcaugu” is about 0.096, and the highest 2% start at about 0.35. Many of the other results were omitted from the sample, so the highest values are more common in it than they were.

For the assay, the target named is T1, RBFOX1 RRM RbFoxmut (Fox-RRM*). The assay can be described thus: EMSA; HiTS-Eq, 1 nM pool, 10 min; buffer printed only for the single-RNA assays: 10 mM Tris pH 7.5, 150 mM NaCl, 3.4 mM EDTA, 0.001% NP-40, 30 C. Particulars: tags: His6 N-terminal (pET28a); label: 5' 32P. The method in brief:
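Purified RbFox RRM, wild type or mutant, was incubated for 10 min in 50 µL with 1 nM of a 5′-radiolabelled RNA pool carrying 7 randomized nucleotides, whose flanks were annealed to DNA oligonucleotides, over a series of increasing protein concentrations. Unbound RNA was resolved on 8% native PAGE, cut out, reverse-transcribed, barcoded by PCR and sequenced on an Illumina HiSeq 2500. Relative association constants were derived from changes in read counts for each RNA species versus the control reaction and normalised to the cognate motif.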
For orientation: A gel shift assay detects complexes by their altered migration in electrophoresis.
Consider B1, for which the binding signal was 0.107 KA relative to UGCAUGU.

Regarding B2, the binding signal is 0.0838 KA relative to UGCAUGU.

Consider B3, for which the binding signal was 0.128 KA relative to UGCAUGU.

On to B4, for which the binding signal was 0.0926 KA relative to UGCAUGU.

Regarding B5, the binding signal was 0.0905 KA relative to UGCAUGU.

With B6, the binding signal is 0.0832 KA relative to UGCAUGU.

B7: the binding signal is 0.108 KA relative to UGCAUGU.

Take B8: the binding signal is 0.0967 KA relative to UGCAUGU.

On to B9, for which the binding signal is 0.199 KA relative to UGCAUGU.

Take B10: the binding signal is 0.305 KA relative to UGCAUGU.

With B11, the binding signal is 0.278 KA relative to UGCAUGU.

B12: the binding signal was 0.639 KA relative to UGCAUGU.

Consider B13, for which the binding signal is 0.502 KA relative to UGCAUGU.

On to B14, for which the binding signal was 0.248 KA relative to UGCAUGU.

With B15, the binding signal was 0.407 KA relative to UGCAUGU.

With B16, the binding signal is 0.0809 KA relative to UGCAUGU.

B17: the binding signal is 0.147 KA relative to UGCAUGU.

As for B18, the binding signal is 0.0961 KA relative to UGCAUGU.

Take B19: the binding signal is 0.0891 KA relative to UGCAUGU.

Take B20: the binding signal is 0.107 KA relative to UGCAUGU.

The values above are taken from paper PMC9911399, “Two distinct binding modes provide the RNA-binding protein RbFox with extraordinary sequence specificity”.
